# Reference: PubChem BioAssay AID488922 (Johns Hopkins Ion Channel Center, 2010)
# Among all 310,000 compounds or so, about 3,800 (1.2%) were called active.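 Rule for the calls: active = ratio B-score over 3 SD below the library mean, with starting fluorescence within 5 SD of its mean; inactive = the rest, inconclusive results apart.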 The full list was thinned out, with actives kept by preference.
# Target: Potassium channel subfamily K member 9 (Homo sapiens) (UniProt Q9NPC2)
# Assay: blockers of human TASK-3 (KCNK9) channel – HEK293 cells, thallium flux, primary screen (AID 488922);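 for B-score: negative B-score means less thallium flux so channel inhibition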
# Details: HEK293 KCNK9, FluxOR thallium flux fluorescence, at 10 µM; stronger effect = lower value
# Chain of Potassium channel subfamily K member 9 (Homo sapiens) (Q9NPC2 whole entry, looked up): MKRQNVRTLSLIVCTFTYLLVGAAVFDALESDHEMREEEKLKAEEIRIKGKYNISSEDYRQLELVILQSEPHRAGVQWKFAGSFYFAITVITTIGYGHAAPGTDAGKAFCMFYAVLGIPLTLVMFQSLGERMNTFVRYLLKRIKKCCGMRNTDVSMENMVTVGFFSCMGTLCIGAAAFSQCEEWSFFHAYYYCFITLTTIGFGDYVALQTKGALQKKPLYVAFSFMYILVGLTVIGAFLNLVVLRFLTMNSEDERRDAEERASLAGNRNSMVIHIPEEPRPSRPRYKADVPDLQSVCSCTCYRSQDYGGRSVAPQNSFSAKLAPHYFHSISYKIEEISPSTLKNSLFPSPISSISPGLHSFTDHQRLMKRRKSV
row,SMILES,B-score
1,CCOCCCNc1nc(-c2ccccc2)nc2ccccc12,inactive
2,COc1ccccc1NC(=O)c1cc(Cl)nnc1Cl,inactive
3,COC(=O)Cc1ccc(N(Cc2ccccc2F)S(=O)(=O)c2ccc(Br)cc2)cc1,-6.88 (active)
4,O=C(Nc1ccccc1Cl)Nc1cccc2cccnc12,inactive
5,O=C(COC(=O)c1cc2c(s1)CCCC2)NCc1ccccc1Cl,inactive
6,COc1ccc(-c2csc(-c3cccs3)n2)cc1OC,inactive
7,O=c1[nH]c(/C=C/c2cccc(Br)c2)nc2ccccc12,inactive
8,CCOc1ccc(C(=O)CCN2CCOCC2)cc1,inactive
9,CCN(/N=C/c1ccc(N(C)C)cc1)c1nc2ccccc2[nH]1,inactive
10,CNC(=O)c1sc(Nc2ccc(OCc3ccccc3)cc2)nc1C,inactive
11,CCCc1nc2ccccc2c(=O)n1/N=C/c1ccc(O)c(O)c1,inactive
12,Cc1nc(-c2ccc(F)cc2)c(CC(=O)Nc2cc(S(=O)(=O)N3CCCCC3)ccc2C)s1,inactive
13,O=C(Nn1c(SCc2ccc([N+](=O)[O-])cc2)nc2ccccc2c1=O)c1ccc(F)cc1,-8.82 (active)
14,Cc1c(Cl)cccc1NC(=S)N(Cc1ccccc1)Cc1cccnc1,inactive
15,O=C(Nc1cccc(Cl)c1)Nc1ccccc1NS(=O)(=O)c1cccs1,-7.87 (active)
16,c1n[nH]c(NCc2ccc3c(c2)OCO3)n1,inactive
17,NC(=O)CC(NC(=O)Cc1ccc(Br)cc1)c1ccc(NC2CC3CCC2C3)c([N+](=O)[O-])c1 (configuration not stated),inactive
18,O=P(O)(CN1CCCCCC1)C1Cc2ccccc2C1,inactive
19,CCNC(=O)CSc1nc(-c2ccccc2)cs1,inactive
20,COc1cc(-c2nnc(Cn3cc(C(F)(F)F)ccc3=O)o2)cc(OC)c1OC,inactive
21,COC(=O)C1=C(Nc2ccc(C)cc2)C=C(C)C(C(=O)OC)C1c1ccc(F)cc1 (configuration not stated),-10.4 (active)
22,Cc1ccc(NC(=O)c2cc3ccccc3o2)cc1,inactive
23,C[C@@H]1O[C@@H](OC[C@H]2O[C@@H](Oc3c(-c4ccc(O)cc4)oc4cc(O)cc(O)c4c3=O)[C@H](O)[C@@H](O)[C@@H]2O)[C@H](O)[C@H](O)[C@H]1O,inactive

row,SMILES,B-score
1,COc1cccc(CNS(=O)(=O)c2ccc3c(c2)CC(C)N3C(=O)C2CCC2)c1 (configuration not stated),inactive
2,COc1ccc(C2(CNC(=O)C(c3ccccc3)c3ccccc3)CCOCC2)cc1OC,inactive
3,O=C(Nc1ccccc1-c1ccccc1)c1ccccc1[N+](=O)[O-],inactive
4,COc1ccc2[nH]c(=O)c(C3c4cc(OC)c(OC)cc4CCN3C(=O)c3ccco3)cc2c1 (configuration not stated),inactive
5,CCOC(=O)/C(=N\Nc1cc(Cl)ccc1Cl)N1CCN(C)CC1,inactive
6,Cc1nonc1NC(=O)c1oc2ccccc2c1C,inactive
7,O=C(CC(NC(=O)c1ccccc1)c1ccccc1)Nc1ccc(F)c(F)c1 (configuration not stated),-10 (active)
8,COc1ccccc1NC(=O)CSc1nc2sc3c(c2c(=O)n1-c1ccccc1)CCN(C)C3,inactive
9,O=S(=O)(NC1CCCCC1N1CCN(c2ccccc2F)CC1)c1ccccc1 (configuration not stated),-7.59 (active)
10,COc1ccc(-c2cc(C(F)(F)F)nc(NCc3cccnc3)n2)cc1,inactive
11,Cc1onc(-c2ccc(Cl)cc2)c1-c1ccnn1S(=O)(=O)c1ccc(Cl)cc1,-12.4 (active)
12,Cc1ccc(Cl)cc1NC(=S)N(CCN(C)C)Cc1cccs1,inactive
13,COc1ccc([N+](=O)[O-])cc1-c1nc2ccccc2nc1-c1ccccc1,-9.17 (active)
14,Cc1ccc(CN(Cc2cccnc2)C(=S)Nc2cccc(Cl)c2C)cc1,-6.65 (active)
15,COc1ccc(C2NC(=O)N(C)C(C)=C2[N+](=O)[O-])cc1 (configuration not stated),inactive
16,O=C(C[C@H]1C(=O)N(c2ccc(F)c(F)c2)C[C@@H]1Cc1ccccc1)Nc1ccccc1,-12.2 (active)
17,Cn1nc(-c2ccccc2)c(CO)c1Sc1ccccc1,inactive
18,COc1ccc(-n2c(=O)[nH]c3cc(C(=O)NCCc4ccc(OC)c(OC)c4)ccc3c2=O)c(OC)c1,inactive
19,O=C(Cn1nnc(N2CCCCC2)n1)c1ccc(Cl)c(Cl)c1,inactive
20,CCNC(=S)N(CCc1c(C)[nH]c2ccc(C)cc12)Cc1ccco1,inactive
21,O=S(=O)(Cc1nnnn1-c1ccc(Br)cc1)c1ccc(F)cc1,inactive
22,CCOc1ccccc1NC(=S)N1CCN(c2cccc(C)c2C)CC1,-6.79 (active)
23,O=c1cc(Cl)c2ccccc2n1-c1ccccc1,inactive

row,SMILES,B-score
1,O=C(CNC(=O)c1cccnc1)N/N=C/c1cc(Br)c(O)c(Br)c1,inactive
2,Cc1noc(C)c1C(=O)Nc1ccccn1,inactive
3,O=C(CN1C(=O)S/C(=C\c2ccccc2Cl)C1=O)NC1C=CS(=O)(=O)C1 (configuration not stated),inactive
4,O=C1CCN(CCCc2ccccc2)CCN1CCO,inactive
5,COc1cc(C(=O)OCC(=O)N(CC(C)C)C2CCS(=O)(=O)C2)ccc1OCC(C)C (configuration not stated),inactive
6,CCOC(=O)C(NS(=O)(=O)c1ccc(C)cc1)(C(F)(F)F)P(=O)(OCC(C)C)OCC(C)C (configuration not stated),inactive
7,Cc1cc(C)nc(-n2nc(C)cc2NC(=O)c2ccc(F)cc2F)n1,inactive
8,COc1ccccc1N1CCN(Cc2cc(OC)c3c(c2)OCO3)CC1,inactive
9,Cc1ccccc1-n1cc(CNC(=O)CC2C(=O)NCCN2C/C=C/c2ccccc2)cn1 (configuration not stated),inactive
10,CN(c1ccccc1)S(=O)(=O)c1cccc(C(=O)NNC(=O)c2ccncc2)c1,inactive
11,Cc1ccc(C(=O)N/C(=C\c2ccc(F)cc2)C(=O)NCCN2CCOCC2)cc1,inactive
12,CC(C)N(C(=O)CSc1nc(COc2ccccc2)nc2ccccc12)C(C)C,-17.1 (active)
13,O=C(/C=C/c1cccs1)c1cc(Cl)ccc1OC(=O)N1CCOCC1,inactive
14,COc1cnc(SCc2ccc(Cl)c(Cl)c2)nc1Cl,inactive
15,COc1cccc(NC(=O)CN2CCN(c3nc(-c4cccc(OC)c4)cs3)CC2)c1,inactive
16,COc1cc(OC)cc(-c2cc3nc(C4CCN(C(=O)OC(C)(C)C)CC4)cc(=O)n3[nH]2)c1,inactive
17,O=C(Cc1ccc(F)cc1)N1CCN=C1SCc1cccc([N+](=O)[O-])c1,inactive
18,CCOC(=O)N/N=C/c1cn(Cc2ccccc2Cl)c2ccccc12,-9.45 (active)
19,COC(=O)C1=C(Nc2ccc(OC)cc2)C=C(C)C(C(=O)OC)C1c1ccc(C)cc1 (configuration not stated),inactive
20,COc1cccc(-c2cc3nc4c(c(N5CCC6(CC5)OCCO6)n3n2)CCCC4)c1,-9.24 (active)
21,CCCN1C(=O)C(Cc2nc3ccccc3c(=O)n2-c2ccccc2)c2cc(C)ccc21 (configuration not stated),-9.54 (active)
